This is a sample that favours compounds with a hit; in the whole collection about 2.6% have one here.
HepG2 viability – counter-screen for TGF-b inhibitors: cytotoxicity in HepG2 cells; AID 588856; HepG2 CAGA-GFP viability, ATP luminescence, 18 h; Potency, µM (doses to about 46.1 µM), hits mostly cytotoxic; 410,000 compounds, 0.76% hits
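CellTiter-Glo luminescence gave cytotoxicity after 18 hours at 37 degrees C. The cells were HepG2 CAGA-GFP in 1% FBS DMEM, stimulated with 500 pg/mL TGF-beta after compound addition. %Activity was normalised to no-cell wells (complete cell-killing) and DMSO (no toxicity), and curves were fitted and classified.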
S2 tox – cell viability loss in ATXN counter-screen; S2 cells (HEK-293 line with an ATXN2-luciferase reporter) viability, CellTiter-Fluor protease fluorescence, 24 h; Potency, µM (highest dose often 56.7 µM), most hits filed as cytotoxic; 400,000 compounds, 0.49% hits; AID 651635; note: nearly all actives have a fitted effect of over 40% in size
uPA generation – blocks generation of uPA at the cell surface. cell surface uPA generation assay, qHTS. Potency, µM (top dose mostly 38.3 µM), most hits filed as inhibitors. 330,000 compounds, 0.31% hits; active = well fitted inhibition curve with a large enough effect; inconclusive = small, poorly fitted or top-dose-only effect; inactive = no such curve, though single readings can be large or run the other way; tested in mouse RAW 264.7 cells; note: nearly all actives have a fitted effect of over 55% in size
ATXN2 expr inh – reduces ATXN2 reporter expression in HEK-293 cells; HEK-293 ATXN2-luciferase reporter, luminescence, 24 h; 360,000 compounds, 0.72% hits; Potency, µM (top dose mostly 57 µM), hits mostly inhibitors; note: nearly all actives have a fitted effect of over 55% in size
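ATXN2-luciferase reporter cells (luciferase flanked by upstream and downstream ATXN2 gene portions) were treated 24 h at 37 °C with compounds at up to 57 uM. SteadyGlo luminescence gave expression; GF-AFC fluorescence gave viability.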
TGFb inhibitor – inhibitors of TGF-b signaling | HepG2 CAGA-GFP TGF-b/SMAD3 reporter, GFP fluorescence, 18 h; TGF-beta stimulated, 500 pg/mL final | 410,000 compounds, 1.2% hits | Potency, µM (titrated, usually from 46.1 µM), most hits filed as inhibitors; note: nearly all actives have a fitted effect of over 65% in size
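HEPG2 CAGA-GFP reporter cells (1000/well, DMEM with 1% FBS) received compounds, then recombinant TGF-beta at 500 pg/mL final for 18 hours at 37 degrees C. Per-cell GFP summed per well was normalised to unstimulated and stimulated DMSO controls before curve fitting.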
Giardia killer – Giardia lamblia killing | Giardia lamblia trophozoite viability | AID 540267 | activity change, % at 7.66 µM, hits read low | 340,000 compounds, 0.15% hits; in the data active = activity change below about -80%; inconclusive = between about -30% and that limit;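 note: parasites exposed to compound for two days anaerobically before the ATP read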
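Luminescence from cellular ATP indicates surviving trophozoites (100 cells/well) following 48 hrs anaerobic compound treatment at 37 deg C; signal develops 15-30 min at room temperature.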
Each line names hits and unclear results; the compound was inactive in the other large screens; ! = not confirmed by another sample. Unless noted, calls come from the whole dose curve; as a rule, active = well fitted curve in the direction sought with a large enough effect; inconclusive = small, poorly fitted or top-dose-only effect, or another doubt; inactive = no such curve, though single readings can be large; an effect the other way counts as inactive or inconclusive.

c1ccc(CSC2=NNC(c3ccccn3)S2)cc1 (stereo not drawn)	S2 tox inconclusive, TGFb inhibitor inconclusive
Cc1ccc(S(=O)(=O)N2CCN(C(=O)c3cc(C4CC4)nc4c3cnn4C(C)C)CC2)cc1	TGFb inhibitor inconclusive (no result: S2 tox, ATXN2 expr inh)
Cc1ccc(NC(=O)CN(C)C(=O)c2ccc(NS(=O)(=O)c3cccc([N+](=O)[O-])c3)cc2)cc1	none (no result: ATXN2 expr inh)
COc1cccc(CN2CCc3nnc(CCc4ccccc4)n3CC2)c1OC	none (no result: HepG2 viability, uPA generation, ATXN2 expr inh, TGFb inhibitor, Giardia killer)
Cn1nnnc1Sc1ncnc2scc(-c3ccc(Br)cc3)c12	HepG2 viability 16µM, S2 tox 13µM, uPA generation inconclusive, ATXN2 expr inh 16µM, TGFb inhibitor inconclusive
Cc1ccc(NC(=O)CSc2nc3ccccc3c(=O)n2CCCN2CCCCC2)cc1Cl	HepG2 viability 14µM, S2 tox inconclusive, ATXN2 expr inh inconclusive, TGFb inhibitor inconclusive
O=C(CSc1ccsc1[N+](=O)[O-])NC1CCCC1	Giardia killer -90
CCOc1ccc(S(=O)(=O)N(CC(=O)NCCc2ccc(OC)cc2)c2ccccc2)cc1	none (no result: uPA generation, Giardia killer)
CCSc1nn(CC(=O)Nc2cccc(CC)c2)c(N)c1S(=O)(=O)c1ccccc1	S2 tox inconclusive, ATXN2 expr inh inconclusive, TGFb inhibitor 11µM (no result: uPA generation, Giardia killer)
COc1cc2nc(N3CCN(c4cc(C)ccc4C)CC3)nc(N)c2cc1OC	HepG2 viability 11µM, ATXN2 expr inh inconclusive, TGFb inhibitor inconclusive, Giardia killer inconclusive (no result: S2 tox)
CC(=O)N(C(C)=O)c1ncnc2c1c(-c1ccc(Cl)cc1)nn2C(C)(C)C	S2 tox inconclusive, ATXN2 expr inh inconclusive, TGFb inhibitor inconclusive (no result: uPA generation)
COc1ccc2[nH]cc(C(=O)CCl)c2c1	S2 tox 16µM, uPA generation inconclusive, ATXN2 expr inh inconclusive, TGFb inhibitor inconclusive
C[C@]1(CO)CN(c2cc(C(=O)Nc3ccc4c(c3)-c3c(c(C(N)=O)nn3-c3ccc(F)cc3)CC4)c(Cl)cn2)C[C@@]1(C)CO	ATXN2 expr inh 8.6µM (no result: HepG2 viability, S2 tox, uPA generation, TGFb inhibitor, Giardia killer)
Cc1ccc(-c2nc3ccccc3o2)cc1NC(=O)COc1ccccc1C	none (no result: S2 tox, uPA generation, ATXN2 expr inh, Giardia killer)
Cc1ccc(C(=O)Nc2cccc(NC(=O)c3cccs3)c2)c(C)c1	uPA generation 13µM (no result: ATXN2 expr inh)
Cc1ccc(N2CCN(C(=O)c3ccccc3F)CC2)c(C)c1	S2 tox inconclusive
Cc1cc(C2CCCCC2)n(O)c(=O)c1	S2 tox 20µM!, uPA generation inconclusive, ATXN2 expr inh 18µM, TGFb inhibitor inconclusive
C=CC[C@H](CC(=O)N(CCO)Cc1ccccc1)C(=O)N[C@H](COC(=O)[C@H](CC=C)CC(=O)OC(C)(C)C)Cc1ccccc1	S2 tox 22µM, TGFb inhibitor inconclusive
O=C(N/N=C/c1ccccc1O)c1ccncc1	S2 tox inconclusive, uPA generation 7.1µM, ATXN2 expr inh 3.5µM!
C=CC[C@@H](CC(=O)N(CCO)Cc1ccccc1)C(=O)N[C@H](COC(=O)[C@@H](CC=C)CC(=O)OC(C)(C)C)Cc1c[nH]c2ccccc12	uPA generation inconclusive, ATXN2 expr inh inconclusive, TGFb inhibitor 13µM (no result: S2 tox)
N#Cc1nc(-c2cccc3ccccc23)oc1NCCN1CCCCC1	HepG2 viability 22µM (no result: uPA generation)
O=[N+]([O-])c1nn(-c2ccccc2)n(O)c1=NC1CCN(Cc2ccccc2)CC1	ATXN2 expr inh inconclusive, TGFb inhibitor inconclusive, Giardia killer -85
O=C(NNC(=S)NCc1ccccc1)c1ccc(Br)o1	S2 tox inconclusive, uPA generation 2.8µM
Cc1cc(N2CCCC2)nc2ccc(NC(=S)NCCCN3CCC(C)CC3)cc12	HepG2 viability 18µM, S2 tox inconclusive, ATXN2 expr inh inconclusive, TGFb inhibitor inconclusive
Cc1cc(N2CCN(C)CC2)nc2ccc(NC(=S)NCCCN3CCc4ccccc4C3)cc12	S2 tox 18µM, ATXN2 expr inh 32µM
COc1cccc(NC(=O)CSc2nc3c(sc4ccccc43)c(=O)n2CCCN2CCCC2)c1	S2 tox 22µM, TGFb inhibitor inconclusive (no result: ATXN2 expr inh)
COC(=O)c1cccc(Nc2c3c(nc4ccccc24)CCC3)c1	none
Cc1ccc2oc(-c3ccc(C)c(NC(=O)COc4ccc(Cl)cc4)c3)nc2c1	none (no result: S2 tox, uPA generation, ATXN2 expr inh, Giardia killer)
Oc1cccc2ccc(Nc3ccccn3)nc12	HepG2 viability 5.6µM, TGFb inhibitor inconclusive (no result: S2 tox)
NC(=O)N/N=C\c1cc(Br)ccc1O	ATXN2 expr inh inconclusive (no result: S2 tox)
Cc1ccc(S(=O)(=O)n2ccc3cccnc32)cc1	none
O=C(COc1ccccc1C(=O)Nc1ccccc1)Nc1cccc([N+](=O)[O-])c1	none (no result: S2 tox, uPA generation, ATXN2 expr inh, Giardia killer)
CCc1cc(-c2[nH]ncc2-c2ccc3c(c2)OCO3)c(O)cc1O	S2 tox inconclusive, uPA generation inconclusive, ATXN2 expr inh 11µM, TGFb inhibitor inconclusive
O=C(O)CCCC(=O)Nc1ccccc1SCCS(=O)(=O)c1ccc(Cl)cc1	S2 tox inconclusive
O=C(c1cccnc1)N1CCN(C/C=C/c2ccccc2)CC1	none
